This note sets out measurements from PubChem BioAssay (NCI).

Each structure is given as a SMILES string. About 83,000 compounds went through this panel and 20% of them were active in at least one assay; those are over-represented in the sample as a whole.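 Percent growth is the endpoint: 0 to 100 indicates growth inhibition (40 means 60% inhibition), 0 means no net growth, and negative values indicate cell death.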 Values without a mark were called inactive. Activity calls are given as the source filed them. How the source made its calls: active means growth percent below 10; inactive means the rest.

For the experiment, the system named is SN12C renal. Kind of experiment: NCI-60 one-dose screen, 48 h (100 = growth as untreated, 0 = no growth, -100 = all killed). The note with it: 10 µM.
For the molecule `C=C(C(=O)c1ccccc1)C(NC(C)(C)C)c1ccccc1` (centres undefined), the growth was 2.42% (active).

In the case of `O=c1c2ccccc2nc(SCCN2CCCCC2)n1CCc1ccccc1`, the growth was 81.5%.

For the molecule `N=c1c2c(-c3ccccc3)c(-c3ccccc3)n(Cc3ccccc3)c2ncn1CCCO`, the growth is 40.3%.

`COc1cc(/C=C2\Oc3cc(OCC(=O)c4ccccc4)ccc3C2=O)cc(OC)c1OC`: the growth was 109%.

As to `Cc1ccc(NC(=O)CSc2nc3ccccc3c(=O)n2CCc2ccccc2)c(C(=O)O)c1`, the growth was 96.6%.

With `O=C(Nc1nc2ccc(F)cc2s1)c1cc(-c2ccc(F)cc2)n2nc(-c3ccccc3)cc2n1`, the growth was 87.5%.

Consider `CN1CCCNc2c(c(=O)c2=O)NCCCN(C)CCCNc2c(c(=O)c2=O)NCCCN(C)CCCNc2c(c(=O)c2=O)NCCCN(C)CCCNc2c(c(=O)c2=O)NCCCN(C)CCCNc2c(c(=O)c2=O)NCCCN(C)CCCNc2c(c(=O)c2=O)NCCCN(C)CCCNc2c(c(=O)c2=O)NCCC1`, for which the growth was 33.3%.

With `CCN1CCC2(CC1)OC(c1ccccc1)C(c1ccccc1)O2` (centres undefined), the growth is 110%.

With `O=C(O)c1ccc(Cl)cc1Nc1ccc(F)cc1`, the growth was 69.4%.

For the molecule `CCCCCC(=O)c1ccc(OCCCN2CCN(C(=O)OCC)CC2)cc1`, the growth is 94.8%.

For `COc1ccc(NC(=O)CSc2nc3ccccc3c(=O)n2CCc2ccccc2)cc1`, the growth is 79%.

Take `COc1ccc(-c2nnc(-c3c(-c4ccccc4)nc4ncccn34)o2)cc1OC`: the growth is 97.3%.

For `COc1ccc2nc3cc(Cl)ccc3c(NCCNCC(C)O)c2c1` (centres undefined), the growth was 27.3%.

As for `CC(C)(C)NC/C(=C\c1ccccc1)C(=O)c1ccccc1`, the growth was -45.8% (active).

As to `COc1ccc(-c2ccc3cc(C(=O)Nc4ccc(O)c(C(=O)/C=C/c5cc(OC)c(OC)c(OC)c5)c4)ccc3c2)cc1`, the growth was 92.6%.

For `CCCCN(CCCC)c1cc(C(=O)CCCCCN)c2ccccc2n1`, the growth was 89.7%.

On to `COc1ccc(NC(=O)Cc2nc3nc4sc(C)c(C)c4c(=O)n3[nH]2)cc1`, for which the growth is 106%.

Turning to `COc1cc(-c2nc(-c3nnc(-c4ccc(F)c(Cl)c4)o3)c3ccccn23)cc(OC)c1OC`, the growth was 43.9%.

Regarding `NC(=O)SCC(=O)Nc1ccc(S(N)(=O)=O)cc1`, the growth is 95.6%.

In the case of `Nc1nccc(Nc2ccccc2)n1`, the growth is 119%.

As to `Oc1[nH]c2cc(Cl)ccc2c1/C=c1/ccc2c(c1)N=C(c1cc(F)cc(F)c1)N=2`, the growth was 64%.

Regarding `c1ccc2c(c1)oc1c3cccnc3ccc21`, the growth was 93.2%.

Regarding `COc1ccc2c(c1)sc1nc(-c3ccccc3)c(-c3ccsc3)n12`, the growth was 50.2%.

On to `CSc1cc(SC)ncn1`, for which the growth is 94.4%.

With `COc1ccc2c(c1)sc1nc(-c3ccccc3)c(-c3ccc(O)c(OC)c3)n12`, the growth was 96.3%.

As to `CCCCCCCCCCCCCC[n+]1ccc(C(N)=O)cc1`, the growth is 8.7% (active).

Regarding `CN1c2ccccc2[C@]2(Cc3ccccc3)Cc3ccccc3N[C@H]12`, the growth was 109%.

Consider `CCN(CC)CCSCCCNc1c2ccc(Cl)cc2nc2ccc(OC)cc12`, for which the growth was -32% (active).

For `CC(=O)c1cc(Br)ccc1O`, the growth is 120%.

Turning to `COc1ccc(-c2nc3sccn3c2-c2nc3c([nH]2)C(=O)c2ccccc2C3=O)cc1`, the growth was 86%.

Turning to `N=C1c2nc3n(c2C(=O)c2nc4n(c21)CCCC4)CCCC3`, the growth is -86.1% (active).

For `COc1ccc(-c2nc3ccccn3c2-c2nnc(-c3cc(OC)c(OC)c(OC)c3)o2)cc1`, the growth was 69.7%.

Regarding `CCN(CC)CCOc1nc2ccc(OC)cc2c2c1-c1ccc(OC)cc1C2=O`, the growth is 29.3%.

In the case of `CCCCCCCCN(CCCCCCCC)CCCCCCCCCN1CCCc2cc(OC)ccc21`, the growth was 82.7%.

On to `COc1ccc2c(c1)C(=O)c1c-2c(OCCN(C)C)nc2cc(OC)c(OC)cc12`, for which the growth was 51.9%.

Consider `COc1ccc(/C(=C2\O[C@@H]([C@H]3COC(C)(C)O3)[C@H]3OC(C)(C)O[C@@H]23)c2cc(OC)c(OC)c(OC)c2)cc1O`, for which the growth is 57.7%.

`Nc1ccn(C2CC(O)C(CO)O2)c(=O)n1` (centres undefined): the growth is 108%.

Turning to `CC(C)=CCc1ccc(O)c(=O)cc1C(C)C`, the growth was 25%.

Take `COc1cc(NC(=O)CSc2nc3ccccc3c(=O)n2CCc2ccccc2)cc(OC)c1OC`: the growth was 25.9%.
